# Measured values published in PubChem BioAssay (NCI).
# Compounds without any hit were thinned out: in the full panel of roughly 83,000, 20% have a hit.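 Compound tested at a single concentration for 48 hours in 96-well plates; a percent growth value below 10 was scored as active.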 A number with no mark means an inactive call. Active and inactive are the calls of the source.
# System: NCI-H460 lung
# Experiment: NCI-60 one-dose screen, 48 h (100 = growth as untreated, 0 = no growth, -100 = all killed)
# Conditions: 10 µM
# Procedure: Growth inhibition of the NCI-H460 human Non-Small Cell Lung tumor cell line is measured as a screen for anti-cancer activity. Cells are grown in 96 well plates and exposed to the test compound for 48 hours. Compounds are tested at a single concentration, which is 10^-5 M for most compounds. The reported endpoint is percent growth (GI% or GIPRCNT), where numbers from 0 - 100% represent growth inhibition, and numbers from -100% - 0 represent cell death. For example, a value of 40 represents 60% growth inhibition. A value of 0 means no net growth occurred over the course of the experiment. A value of -40 indicates 40% of cells at the beginning of the experiment died by the end of the experiment. A value of -100 means all cells are dead at the end of the experiment.
# NCI-60 Human Tumor Cell Lines Screen was performed using the standard one-dose NCI protocol, which is described in more detail at https://dtp.cancer.gov/discovery_development/nci-60/default.htm.
# Compounds with GIPRCNT values below 10 were considered active. Activity score was based on GIPRCNT using the following formula: […]
# Score is 0 for GIPRCNT values of 100 or above, 50 for GIPRCNT values of 0, and 100 for GIPRCNT values of -100.
row,SMILES,growth
1,NC1=NC(c2ccc(Cl)cc2)C2=C(N1)/C(=C/c1ccc(Cl)cc1)CCC2 (stereo not given),91.3%
2,O=C1CC(=O)N(C(=O)c2nn(-c3ccc(Cl)cc3)cc2O)N1,27.4%
3,COc1cc(N)c2ncccc2c1SC,105%
4,CC(=O)C1N=NCC1c1ccccc1 (stereo not given),98.8%
5,CCOC(=O)c1cc(C(=O)c2cc(OC)c(OC)c(OC)c2)n2ccc(-c3cc[n+](CC(=O)c4cc(OC)c(OC)c(OC)c4)cc3)cc12,-10.3% (active)
6,CNC(=O)c1cn(C2CC2)c2cc(N3CCN(C(=O)c4cc(OC)c(OC)c(OC)c4)CC3)c(F)cc2c1=O,106%
7,Cc1cc(CC(C)CC(C)(C)C)n(O)c(=O)c1 (stereo not given) (tested in a mixture with another compound),3.41% (active)
8,CC(=O)O[C@@]12CO[C@@H]1C[C@H](O)[C@@]1(C)C(=O)[C@H](O)C3=C(C)[C@@H](OC(=O)[C@H](O)[C@@H](NC(=O)OC(C)(C)C)c4ccccc4)C[C@@](O)([C@@H](OC(=O)c4ccccc4)C12)C3(C)C (stereo not given in full),12.1%
9,CCCC1(CN2c3ccccc3Sc3ccc(Cl)cc32)CCN(CC)C1 (stereo not given),-100% (active)
10,NNC(=O)Oc1c(Cl)cc(Cl)cc1[N+](=O)[O-],110%
11,CN1CCN(c2cc3c(cc2F)c(=O)c(C(=O)O)cn3-c2ccc(F)cc2)CC1,98.5%
12,COc1ccc(-c2cc(-c3ccccc3)nc(SCCCCCCC(=O)NO)n2)cc1,36%
13,Cc1nc2n(c(=O)c1CCN1CCC(c3noc4cc(F)ccc34)CC1)CCC[C@@H]2O,105%
14,CCOC(=O)c1sc2ncnc(Nc3ccc4c(cnn4C(=O)Nc4ccccc4)c3)c2c1C,49.2%
15,O=[N+]([O-])c1ccc(/C(=C/c2ccccc2)[n+]2ccccc2)cc1,103%
16,CCN(CC)CCOc1cccc2c1C(=O)c1ccccc1C2=O,101%
17,CC(C)(C)OC(=O)CN1CCc2c(sc3ncnc(N/N=C/c4ccccc4Br)c23)C1,70.9%
18,COC(=O)C1(O)NC(=C(C#N)C#N)C(C#N)=C1C(=O)c1ccc(OC)c(OC)c1 (stereo not given),100%
19,Cc1cc(SC#N)cc(C(C)(C)C)c1O,104%
20,CCC(c1ccc(OC)cc1)C(CC)c1ccc(O)c(CN2CCN(C)CC2)c1 (stereo not given),51.8%

row,SMILES,growth
1,O=C(CSc1nnc(-c2ccc(Cl)cc2)o1)Nc1ccc(C(=O)/C=C/c2ccc(Cl)cc2)cc1,98.2%
2,COc1cccc(N=Nc2cccc(OC)c2)c1,103%
3,O=C(N/N=C/c1ccc(Cl)cc1)c1ccccc1Nc1cccc(C(F)(F)F)c1,86.8%
4,Cc1c(C(N)=O)sc2c1c(=O)n(Cc1ccccc1)c1nnc(-c3ccc(Br)cc3)n21,4.4% (active)
5,Cc1ccc(C)c(COc2cc(NC(=O)c3ccc4c(c3)OCO4)ccc2N(C)S(C)(=O)=O)c1,-9.36% (active)
6,COc1ccc(/C=C2\CCCC3C2=Nc2ccccc2NC3c2ccc(OC)cc2)cc1 (stereo not given),94.8%
7,C[N+]1(CCCCC[N+]2(C)CCCC2)CCCC1,94.7%
8,CCn1c2ccc(O)cc2c2c(C)c3c[n+](C)ccc3c(C)c21,7.28% (active)
9,Oc1ccc(-c2[nH]c3ccccc3c2-c2nc3ccccc3o2)cc1,86.6%
10,Cc1ccc(C2NC(=S)N3C(c4ccc(C)cc4)NC(=S)N23)cc1 (stereo not given),9.7% (active)
11,NS(=O)(=O)c1ccc(N2N=C(c3ccccc3)CCC2=O)cc1,102%
12,Cc1ccc(NC(=O)N2CCCCC2)cc1[N+](=O)[O-],108%
13,CCC(CC)n1c(C)cc(=O)n1C(CC)CC,103%
14,Nc1nccc(OCCO)n1,108%
15,COc1cc(-c2nn(-c3cccc(NC(=O)CCN4CCN(c5ccccc5)CC4)c3)cc2-c2ccncc2)ccc1Cl,6.87% (active)
16,CCOC(=O)c1cc(C(=O)c2cc(OC)c(OC)c(OC)c2)n2nc(C)ccc12,9.56% (active)
17,C=C(C)[C@@H]1CC[C@]2(COCCC#N)CC[C@]3(C)[C@H](CC[C@@H]4[C@@]5(C)Cc6c([nH]c7ccccc67)C(C)(C)[C@@H]5CC[C@]43C)[C@@H]12,84.9%
18,COc1ccc(-c2cc(-c3cc(OC)ccc3OC)nc(N)c2C#N)cc1,52.5%
19,CCn1c(SCc2ccc(C)cc2)nnc1-c1nn(-c2ccc(Cl)cc2Cl)c(-c2ccc(Cl)cc2)c1C,8.69% (active)
20,Cc1cc(C)nc(NS(=O)(=O)c2ccc(Nc3nc4nc(NCc5ccccc5)nc(-c5ccc(O)cc5)c4c(=O)[nH]3)cc2)n1,16.4%
